# Hits are enriched below; roughly 6.5% of the tested compounds scored in any of these assays.
# HCMV inh: inhibitors of human cytomegalovirus | HFF cells, HCMV-luciferase reporter, 72 h; stronger effect = lower value | 410,000 compounds, 4.5% hits | AID 1259415 | activity change, negative = inhibition, % at 57.5 µM; in the data active means activity change below about -60%; inconclusive means no clear call, values can overlap the other calls; inactive means above about -39%
#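 After 16 h attachment at 37C, HFF cells received test compound and HCMV-luciferase (1 PFU/cell); reporter luminescence read 72 h later, data normalized against buffer-only and known inhibitor Salinomycin.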
# FMDV antiviral: foot and mouth disease virus antiviral activity; FMDV antiviral cell-based qHTS; Potency, µM (highest dose often 57.9 µM), without a hit: top-dose activity change, negative = inhibition, actives largely listed as inhibitors; 410,000 compounds, 1.2% hits; AID 1159524; calls by dose curve; tested in HEK293T cells; further: read-out not given here; potency means the concentration at half of the fitted maximal effect; nearly all actives have a fitted effect of over 45% in size
# VACV Venus inh: vaccinia inhibition (Venus reporter) | Potency, µM (doses to about 36.5 µM), for the others: at the top dose activity change, negative = inhibition, actives largely listed as inhibitors | 330,000 compounds, 0.46% hits | Vaccinia virus Venus reporter expression, fluorescence; calls by dose curve; tested in A549 cells; further: potency means the concentration at half of the fitted maximal effect; nearly all actives have a fitted effect of over 30% in size
# LASV entry inh: inhibitors of Lassa virus binding or cell entry | Lassa virus pseudotype entry inhibition, cell reporter | 300,000 compounds, 1.2% hits | AID 540256 | Potency, µM (series often up to 37.9 µM), for inactives: at the highest dose activity change, negative = inhibition, actives largely listed as inhibitors; calls by dose curve; tested in HEK293 cells; further: potency means the concentration at half of the fitted maximal effect; nearly all actives have a fitted effect of over 50% in size
# Marburg entry inh: blocks Marburg virus binding to or entry into cells. AID 540276. Potency, µM (series often up to 37.8 µM), without a hit: at the top dose activity change, negative = inhibition, usual class: inhibitors. Marburg virus pseudotyped entry inhibition, cell reporter. 300,000 compounds, 1.8% hits; calls by dose curve; tested in HEK293 cells; further: potency means the concentration at half of the fitted maximal effect
# VACV mCherry inh: inhibitors of vaccinia virus infection (mCherry reporter signal) | Vaccinia virus mCherry reporter infection, fluorescence | Potency, µM (highest dose often 36.5 µM), without a hit: at the highest dose activity change, negative = inhibition, hits mostly inhibitors | 310,000 compounds, 0.63% hits; calls by dose curve; tested in A549 cells; further: potency means the concentration at half of the fitted maximal effect; nearly all actives have a fitted effect of over 35% in size
# The depositor's hits bear a star; i = inactive; ? = inconclusive; / = no result shown; ! = a repeat was not active; [ ] = another dose, or the depositor's remark. On the % scale 0 is the no-effect control and ±100 the full control effect.
SMILES,HCMV inh,FMDV antiviral,VACV Venus inh,LASV entry inh,Marburg entry inh,VACV mCherry inh
COc1ccc(N(CC(=O)NCc2ccco2)S(=O)(=O)c2ccccc2)cc1,13,16%,-6%,/,-9%[46.1 µM],-12%
CC/C(=N/NC(=O)c1ccc2c(c1)OCO2)c1ccccc1O,-98*,50%,/,/,/,/
Cc1cccc(NC(=O)c2nc[nH]c2C(=O)Nc2cc(Br)ccc2F)c1,-88*,-17%,?,/,/,-17%
CS(=O)(=O)CCCCN=C=S,/,-4%,0%,/,/,i
CCn1c(C(=O)NCc2ccc(OC(C)C)cc2)cc2oc3ccccc3c21,-79*,-15%,6%,/,?,-9%
O=C(Cc1nc2ccccc2[nH]1)N1CCC(n2c(C3CCC3)nc3cccnc32)CC1,/,32%,0%,/,/,i
COc1cc(C(=O)NCCOc2cc(C)ccc2C(C)C)cc(OC)c1OC,-67*,?,-29%,2.8µM*,3.2µM*,-10%
COc1cc(CN2CCc3ccccc3C2)cc([N+](=O)[O-])c1O,5,-4%,/,/,/,/
CC(=O)c1cccc(NC(=O)c2ccccc2OCc2ccc(F)cc2)c1,-35,-10%,-9%,-5%[46.1 µM],?,-16%
Cc1ccc(C)c(CN2C(=O)c3ccccc3S(=O)(=O)c3ccc(C(=O)N4CCN(c5ccccc5)CC4)cc32)c1,?,1%,-13%,0%[46.1 µM],-17%[46.1 µM],-17%
Cc1ccc(-n2ncc3c(Nc4ccc5c(c4)OCCO5)ncnc32)cc1Cl,-24,-23%,-28%,17%[46.1 µM],/,-20%
CCN(CC)c1nc(-c2ccccn2)nc(-c2ccccc2)c1C#N,-93*,?,?,?,6.3µM*,?
COc1cccc(C(=O)NCCS(=O)(=O)NCc2ccco2)c1,-68*,8%,3%,13%,19%[46.1 µM],-20%
O=C(CSCc1cccc(Cl)c1)Nc1ccccc1-c1ccccc1,-63*,-28%,-19%,4%,?,-3%
O=C(c1cccs1)N1C[C@H](O)[C@H](n2cc(C3CC3)nn2)C[C@@H]1c1ccc(Cl)cc1,/,/,/,-15%[46.1 µM],/,/
CC[C@@H](C(=O)[C@@H](C)[C@@H](O)[C@H](C)CCc1ccc(C)c(O)c1C(=O)O)[C@H]1O[C@](CC)([C@H]2CC[C@](O)(CC)[C@H](C)O2)C[C@@H]1C,-99*,28µM*,10µM*,/,/,?
Oc1cc2c(cc1O)[C@H]1c3ccccc3CNC1CC2 (some centres undefined),/,/,/,/,16µM*,/
CCCc1cc(N2CCOCC2)n2ncc(-c3ccccc3)c2n1,-62*,-2%,/,/,/,/
Cc1ccc2c(C)c(C(=O)Nc3nnc(C)s3)oc2c1,-99*,30%,2%,-9%,8%,-6%
CC(C)=NNc1nc(-c2ccc([N+](=O)[O-])cc2)cs1,?,17%,-22%,-16%,17%,-14%
CC(=O)c1c(O)c(C)c(O)c2c1OC1=Cc3c(c(C)nn3C)C(=O)C12C (centres undefined),-20,?,?,/,/,?
Clc1ccc(Nc2nccc3[nH]c(-c4ccccc4)nc23)cc1,-6,/,/,/,/,/
COCC(=O)Nc1cc(C(=O)NC2C3CC4CC2CC(O)(C4)C3)cc2nc(-c3ccccc3)n(C)c12 (centres undefined),/,-10%,-4%,/,/,-12%
COc1ccc(NC(=O)C2CCN(c3nc(-c4ccc(OC)cc4)no3)CC2)cc1,-21,-22%,-10%,/,/,-8%
Cc1ccc(CN2C3CCCC2CC(NC(=O)c2ccc(C)cc2)C3)cc1 (centres undefined),?,-20%,/,?,13µM*,/
SMILES,HCMV inh,FMDV antiviral,VACV Venus inh,LASV entry inh,Marburg entry inh,VACV mCherry inh
CS(=O)(=O)N1CCC2(CCN(c3ccccn3)CC2)CC1,/,5%,/,/,/,/
CC/C(=N/Nc1ccc(Cl)cc1)c1cnnc(SC)n1,1,10%,0%,18%,3%,-13%
COc1ccc(/C=C/C(=O)Nc2ccc3nc4c(c(Nc5ccc(OC)c(OC)c5)c3c2)CCCC4)cc1,-99*,-19%,?,?,?,?
C[C@]12N[C@H](Cc3ccccc31)c1ccccc12,?,?,-9%,7%,14µM*!,-17%
COc1ccc(COC(=O)C2=C(C)NC(=O)CC2c2cccc(Cl)c2Cl)cc1 (centres undefined),-26,-15%,-1%,12%[46.1 µM],-6%[46.1 µM],6%
CC(C)C(=O)N1c2ncnn2C2(CCCCC2)[C@@H]2CCCC[C@@H]21,-111*,-27%,-11%,29%[46.1 µM],0%[46.1 µM],-15%
CCOC(=O)C(=Cc1cn(C)c2ccc(S(=O)(=O)N(C)C)cc12)C(=O)OCC,24,32µM*,-10%,-6%[46.1 µM],-22%[46.1 µM],-29%
C=CCNc1nc(-c2ccccc2)c(C(=O)OCC)cc1C#N,21,?,-26%,?,?,-18%
O=C(CNC(=O)c1ccccc1)OCC(=O)c1cccc2ccccc12,/,/,-13%,/,/,24%
COc1ccc(N/C=C\C(=O)c2ccc3c(c2)OCO3)cc1OC,?,46%,-15%,1%,26%,i
CC1CCCCC1NC(=O)CC1Oc2ccccc2NC1=O (centres undefined),-66*,-24%,-1%,/,/,7%
CC(=O)[C@H]1CC[C@H]2[C@@H]3CC=C4C[C@@H](OS(=O)(=O)O)CC[C@]4(C)[C@H]3CC[C@]12C,-71*,-19%,-10%,/,/,-8%
CN1CCN(C(=S)c2cn(CCOc3ccccc3F)c3ccccc23)CC1,60,16%,-12%,-20%,?,i
COc1ccc(OC)c(S(=O)(=O)N2CCC(C(=O)Nc3cccc(C(F)(F)F)c3)CC2)c1,?,25µM*,?,-30%,?,/
COc1ccc2c(c1)Cc1sc(NC(=O)c3cccc(Cl)c3)nc1-2,-27,?,?,20%[46.1 µM],/,?
CC(C)CCC(O)(c1ccccc1)C(CN1CCOCC1)c1ccccc1 (centres undefined),-67*,?,-16%,-23%,?,-9%
CC(=O)NCCNC(=O)c1nnc2n1CCN(C(=O)COc1ccccc1)C2,3,/,/,/,/,/
CCNC(=S)NNC(=O)c1cc(-c2ccc(OCC)cc2)nc2ccccc12,150,13µM*,/,1.2µM*,?,/
COc1ccccc1NS(=O)(=O)c1ccc(C)c(NC(=O)c2ccc(S(=O)(=O)N3CCCCCC3)cc2)c1,-69*,-25%,-26%,-13%,?,-30%
Cc1ccc(NC(=O)C2CCN(S(=O)(=O)c3cc([N+](=O)[O-])ccc3Cl)CC2)nc1,-30,?,/,/,/,/
Cc1cc(NC(=O)C2CCN(S(=O)(=O)c3cccc4nsnc34)CC2)ccc1Br,?,-21%,-12%,21%[46.1 µM],-7%[46.1 µM],i
CN1/C(=C\C(=O)CSc2nnc(NCc3ccccc3)s2)C(C)(C)c2ccccc21,?,?,-4%,-5%,1%,-13%
